Screens as filed in PubChem.
Most compounds without a hit are left out; they make up all but 8.7% or so of the library.
Vaccinia Venus: qHTS for Stage-Specific Inhibitors of Vaccinia Orthopoxvirus: Venus Reporter Primary qHTS; Vaccinia virus Venus reporter expression, fluorescence; 330,000 tested, 0.46% active; Potency, µM (highest dose often 36.5 µM), usual class: inhibitors; calls by dose curve; tested in A549 cells; note: nearly all actives have a fitted effect of over 30% in size
AMA1-RON2 inh: qHTS for Inhibitors of AMA1-RON; Towards Development of Antimalarial Drug Lead: Primary Screen; Plasmodium falciparum AMA1 (3D7) - RON2 peptide interaction; AlphaScreen AMA1-biotinylated RON2 peptide binding; Potency, µM (highest dose often 58.2 µM), most hits filed as inhibitors; 360,000 tested, 0.2% active; note: nearly all actives have a fitted effect of over 45% in size
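AMA1 (3D7) with his tag at 25 nM final met compounds first, then biotinylated RON2 peptide at 25 nM; detection used donor plus acceptor beads, 10 µg/mL apiece, read by AlphaScreen after 30 min at room temperature.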
Pf growth 48h: Primary qHTS for delayed death inhibitors of the malarial parasite plastid, 48 hour incubation; Potency, µM (titrated, usually from 28.7 µM), usual class: inhibitors; P. falciparum luciferase growth in erythrocytes, 48 h; 310,000 tested, 5.9% active
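First compound was added to culture medium, then infected red cells at 0.1% parasitemia and 2% hematocrit (final). After incubation at 37 C under 5% CO2, luciferase detection reagent was dispensed and light output recorded.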
Pf growth 96h: Primary qHTS for delayed death inhibitors of the malarial parasite plastid, 96 hour incubation; Potency, µM (series often up to 28.7 µM), most hits filed as inhibitors; P. falciparum luciferase reporter growth, 96 h; 320,000 tested, 6.9% active
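Readout is luminescence from an integrated firefly luciferase in P. falciparum. Red cells, 2% hematocrit and 0.05% parasitemia final, were cultured with compound through two parasite generations (96 hours) at 37 C, 5% CO2.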
VACV mCherry inh: qHTS for Stage-Specific Inhibitors of Vaccinia Orthopoxvirus: mCherry Reporter Primary qHTS; Vaccinia virus mCherry reporter infection, fluorescence; Potency, µM (top dose mostly 36.5 µM), actives largely listed as inhibitors; 310,000 tested, 0.63% active; AID 720579, 2013; calls by dose curve; tested in A549 cells; note: nearly all actives have a fitted effect of over 35% in size
A number is an active result; i = inactive; ? = inconclusive; nt = no result shown; [ ] = another dose, or the depositor's remark. Unless noted, calls come from the whole dose curve; as a rule, active = well fitted curve in the direction sought with a large enough effect; inconclusive = small, poorly fitted or top-dose-only effect, or another doubt; inactive = no such curve, though single readings can be large; an effect the other way counts as inactive or inconclusive.

SMILES | Vaccinia Venus | AMA1-RON2 inh | Pf growth 48h | Pf growth 96h | VACV mCherry inh
CCN(CC)CC(=O)Nc1cccc(S(=O)(=O)N2CCCC2)c1 | i | i | i | i | i
CCN(CC(=O)Nc1cccc(C(C)=O)c1)S(=O)(=O)c1ccccc1 | i | i | ? | 9.3µM | i
COc1ccc(-c2cc3nc(-c4ccc(C)cc4)cc(C(F)(F)F)n3n2)cc1 | i | nt | nt | nt | i
O=C1CN(C(=O)COc2ccc(Cl)cc2Cl)c2ccccc2N1 | i | i | ? | i | i
COc1cccc(-n2c(SCC(=O)NCCC3=CCCCC3)nc3n[nH]c(C)c3c2=N)c1 | i | i | 9.3µM | ? | i
CC(=O)c1ccc(Nc2nc(=O)c3cccnc3s2)cc1 | i | i | i | nt | ?
COc1ccc(NC(=O)CCCCCn2nnc3ccccc3c2=O)cc1 | i | i | i | i | i
CC(C)c1ccc(S(=O)(=O)N2CCN(C(=O)c3ccncc3)CC2)cc1 | nt | i | ? | ? | nt
COc1ccccc1OCC(=O)NC1CCCc2ccccc21 (configuration not stated) | i | i | i | i | i
O=C(CSc1nc2nn(-c3ccccc3)c(=O)c-2c2n1CCCCC2)NCCCc1ccccc1 | i | i | 9.28µM | ? | i
Cc1ccc(NC(=O)N2CCc3cc(S(=O)(=O)N4CCC(C)CC4)ccc32)cc1F | ? | nt | nt | nt | i
CCc1cccc(C)c1NC(=O)c1cc(S(=O)(=O)N(C)Cc2ccccc2)ccc1F | i | nt | nt | nt | i
O=c1ccn(C2OC(COP(=O)(O)OC3C(CO)OC(n4ccc(=O)[nH]c4=O)C3O)C(O)C2O)c(=O)[nH]1 (configuration not stated) | nt | nt | i | i | nt
Cc1ccc(NC(=O)Nc2nc3ccccc3s2)cc1NC(=O)Nc1nc2ccccc2s1 | ? | i | 2.1µM | 2.6µM | i
CC1=NN(c2ccccc2)C(=O)C1N=Nc1ccc(C)cc1 (configuration not stated) | nt | nt | i | 10µM | nt
CC1CC(C)CN(S(=O)(=O)c2cccc3cccnc23)C1 (configuration not stated) | i | i | nt | ? | i
Cc1oc2c(c1C(=O)Nc1ccc(OC(F)(F)F)cc1)C1=NCCN1C=N2 | ? | nt | nt | nt | i
COc1ccc(OC)c(S(=O)(=O)Nc2ccc(OCC(=O)O)cc2)c1 | i | i | nt | ? | i
O=C(Nc1ccc(F)c(F)c1)C1CCCN(S(=O)(=O)c2cnc[nH]2)C1 (configuration not stated) | i | i | i | ? | i
CCC1=C(CC2NCCc3ccccc32)CC2c3cc(OC)c(OC)cc3CCN2C1 (configuration not stated) | 3.5µM | i | nt | nt | 3.5µM
CCCC(=O)C1=C(O)C(C(=O)OC)C(C)(C)CC1=Nc1ccc(C)cc1 (configuration not stated) | i | i | 5.2µM | i | i
COc1ccc(NC(=O)Nc2c[nH]c(=O)[nH]c2=O)c(OC)c1 | i | nt | nt | nt | i
CCSc1ncc(Cl)c(C(=O)Nc2ccc(S(N)(=O)=O)cc2)n1 | i | i | i | 9.3µM | i
CCc1ccc(-n2c(=O)c3sc4ccccc4c3n(CC(=O)NCc3ccccc3)c2=O)cc1 | i | nt | nt | nt | i
OCC(Cc1ccccc1)Nc1c2ccccc2nc2ccccc12 (configuration not stated) | ? | i[2.32 µM] | 2.6µM | ? | i
SMILES | Vaccinia Venus | AMA1-RON2 inh | Pf growth 48h | Pf growth 96h | VACV mCherry inh
COc1ccccc1/C=C/c1nc2ccccc2[nH]1 | i | nt | nt | nt | i
COCCn1c(=O)[nH]c2cc(C(=O)Nc3ccc(OC)cc3)ccc2c1=O | i | nt | nt | nt | i
Cc1cccc(NC(=S)N/N=C2/CCCCc3ccccc32)c1 | i | i | ? | ? | i
COc1ccc(OC)c(-c2oc3ccccc3c(=O)c2O)c1 | i | i | ? | ? | nt
COc1ccc(S(=O)(=O)NCC(c2ccco2)S(=O)(=O)c2cccs2)cc1F (configuration not stated) | i | nt | nt | nt | i
COc1ccc(CCNC(=O)Nc2cccc([N+](=O)[O-])c2)cc1 | i | i | i | 13µM | i
COc1cc(C#Cc2c(C=O)n(C)c3ccccc23)cc(OC)c1 | ? | i | ? | ? | i
CCOc1ccc(CCNC(=O)c2nn(-c3ccc(OC)cc3)c(=O)c3c2c2ccccc2n3C)cc1OCC | i | nt | nt | nt | i
Oc1ccc(-c2n[nH]c(=S)n2-c2ccc3c(c2)OCCO3)c(O)c1 | i | i | 0.415µM | 0.0657µM | ?
